Results on 18 compounds are retold here after the supplement of paper PMC6609913.

For this assay, the system named is V-C8 (BRCA2-deficient hamster cells). The experiment in a line: normalised cell viability (fraction of plate median); higher = more viable cells (less toxic). The conditions noted are these: 5 µM. An outline of the steps:
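Library drugs, held as 10 mM stocks in DMSO, were diluted to 5 μM in 100 μl medium and added to 96-well plates of V-C8 hamster cells, either lacking BRCA2 or with BRCA2 restored, 24 h after seeding. Plates ran for 3 days (screen 1) or 6 days (screen 2), alongside solvent-only wells. Viability came from a resazurin readout, median-plate normalised, as the mean of triplicate wells.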

Structures can show the parent of a compound that is named as a salt. ± gives the standard deviation of the averaged measurements. Over roughly 1,300 compounds, “normalised cell viability” has its median near 1; the lowest 2% begin near 0.14. This is one part of a sample in which the lowest values are shown more often than they occur.

In the case of `O=C1NCCN1CCN1CCC(c2cn(-c3ccc(F)cc3)c3ccc(Cl)cc23)CC1` [Sertindole], the normalised cell viability runs as follows: (treatment time: 3 days) 0.385 ± 0.019; (treatment time: 6 days) 0.591 ± 0.069.

On to `NC[C@@H]1O[C@@H](O[C@H]2[C@H](O)[C@@H](O[C@H]3O[C@H](CO)[C@@H](O)[C@H](N)[C@H]3O)[C@H](N)C[C@@H]2N)[C@@H](O)[C@H](O)[C@H]1O` [Kanamycin A sulfate], for which the normalised cell viability came out at 0.965 ± 0.052 (treatment time: 3 days) and 1.04 ± 0.02 (treatment time: 6 days).

Regarding `CC(C)(S)[C@@H](N)C(=O)O` [Penicillamine], the normalised cell viability is, setting by setting: (treatment time: 3 days) 0.964 ± 0.074; (treatment time: 6 days) 1.04 ± 0.097.

On to `CO[C@H]1/C=C/O[C@@]2(C)Oc3c(C)c(O)c4c(O)c(c5c(nc6cc(C)ccn65)c4c3C2=O)NC(=O)/C(C)=C\C=C\[C@H](C)[C@H](O)[C@@H](C)[C@@H](O)[C@@H](C)[C@H](OC(C)=O)[C@@H]1C` [Rifaximin], for which the normalised cell viability by setting is: (treatment time: 3 days) 0.964 ± 0.023; (treatment time: 6 days) 0.928 ± 0.017.

Take `CCN(CC)CCOc1ccc(C(=C(Cl)c2ccccc2)c2ccccc2)cc1` [Clomiphene citrate (Z,E)]: the normalised cell viability reads like this: (treatment time: 3 days) 0.142 ± 0.002; (treatment time: 6 days) 0.118 ± 0.011.

The compound `c1ccc([C@H]2CN3CCSC3=N2)cc1` [Levamisole hydrochloride] returned a normalised cell viability (treatment time: 3 days) of 1.03 ± 0.02 and a normalised cell viability (treatment time: 6 days) of 1.02 ± 0.032.

As to `CC(=O)[C@@]12O[C@](C)(c3ccccc3)O[C@@H]1C[C@H]1[C@@H]3CCC4=CC(=O)CC[C@]4(C)[C@H]3CC[C@@]12C` [Algestone acetophenide], the normalised cell viability is, setting by setting: (treatment time: 3 days) 0.915 ± 0.05; (treatment time: 6 days) 0.945 ± 0.094.

For the compound `COC(=O)N/N=C/c1c[n+]([O-])c2ccccc2[n+]1[O-]` [Carbadox], the normalised cell viability was 0.69 ± 0.18 (treatment time: 3 days) and 0.549 ± 0.029 (treatment time: 6 days).

On to `COc1cc(NS(=O)(=O)c2ccc(N)cc2)ncn1` [Sulfamonomethoxine], for which the normalised cell viability came to 1.02 ± 0.057 (treatment time: 3 days) and 1.05 ± 0.031 (treatment time: 6 days).

Regarding `Cc1ccnc2c1NC(=O)c1cccnc1N2C1CC1` [Nevirapine], the normalised cell viability amounted to 0.942 ± 0.023 (treatment time: 3 days) and 0.994 ± 0.039 (treatment time: 6 days).

`CC(C)c1c(C(=O)Nc2ccccc2)c(-c2ccccc2)c(-c2ccc(F)cc2)n1CC[C@@H](O)C[C@@H](O)CC(=O)O` [Atorvastatin]: the normalised cell viability runs as follows: (treatment time: 3 days) 0.633 ± 0.051; (treatment time: 6 days) 0.734 ± 0.032.

`C#C[C@]1(O)CC[C@H]2[C@@H]3CCc4cc(OC)ccc4[C@H]3CC[C@@]21C` [Ethynylestradiol 3-methyl ether] showed a normalised cell viability (treatment time: 3 days) of 0.844 ± 0.02 and a normalised cell viability (treatment time: 6 days) of 0.886 ± 0.17.

Regarding `CC1(C)S[C@@H]2[C@H](NC(=O)[C@H](N)c3ccccc3)C(=O)N2[C@H]1C(=O)OC1OC(=O)c2ccccc21` (stereo partly specified) [Talampicillin hydrochloride], the normalised cell viability worked out at 1.09 ± 0.082 (treatment time: 3 days) and 1.02 ± 0.085 (treatment time: 6 days).

Turning to `Cc1ccc(S(=O)(=O)NC(=O)NN2CC3CCCC3C2)cc1` (stereo unspecified) [Gliclazide], the normalised cell viability was 1.04 ± 0.049 (treatment time: 3 days) and 0.979 ± 0.091 (treatment time: 6 days).

Regarding `CCOC(=O)OC(C)OC1=C(C(=O)Nc2ccccn2)N(C)S(=O)(=O)c2ccccc21` (stereo unspecified) [Ampiroxicam], the normalised cell viability stood at 1.03 ± 0.055 (treatment time: 3 days) and 1.02 ± 0.041 (treatment time: 6 days).

Take `Cc1cc(N)c2ccccc2[n+]1CCCCCCCCCC[n+]1c(C)cc(N)c2ccccc21` [Dequalinium dichloride]: the normalised cell viability by setting is: (treatment time: 3 days) 0.171 ± 0.0032; (treatment time: 6 days) 0.162 ± 0.013.

Turning to `CN(CCCCCCCCCCN(C)C(=O)Oc1cccc([N+](C)(C)C)c1)C(=O)Oc1cccc([N+](C)(C)C)c1` [Demecarium bromide], the normalised cell viability runs as follows: (treatment time: 3 days) 0.828 ± 0.022; (treatment time: 6 days) 0.812 ± 0.013.

`C[C@H]1NC(=O)NC1=O` [Methylhydantoin-5-(D)]: the normalised cell viability (treatment time: 3 days) came out at 0.968 ± 0.032 and the normalised cell viability (treatment time: 6 days) was found to be 0.954 ± 0.077.
